Mcl1 Bid PPI = disrupts binding of human Mcl-1 to Bid peptide | 0.97% of 220,000 active | AID 1021 | inhibition, % at 21.7 µM | TR-FRET Mcl-1/Bid-Dy647 peptide binding, 1536-well | Q07820;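 active = compounds that cut the binding signal by more than half at the single screening dose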;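 note: His-tagged Mcl-1 with europium anti-His antibody binding Bid BH3 peptide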
GLD-1 TGE inh = GLD-1-TGE RNA interaction inhibition (C. elegans). purified GLD-1 + fluorescein TGE RNA, fluorescence polarization. inhibition, % at 5.96 µM. 0.44% of 320,000 active. AID 2280;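 active = percent inhibition above a per-plate cutoff, the plate mean of test compounds plus 3 SD, cut at about 30% in these data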
Target sequence (Q17339 whole entry, looked up): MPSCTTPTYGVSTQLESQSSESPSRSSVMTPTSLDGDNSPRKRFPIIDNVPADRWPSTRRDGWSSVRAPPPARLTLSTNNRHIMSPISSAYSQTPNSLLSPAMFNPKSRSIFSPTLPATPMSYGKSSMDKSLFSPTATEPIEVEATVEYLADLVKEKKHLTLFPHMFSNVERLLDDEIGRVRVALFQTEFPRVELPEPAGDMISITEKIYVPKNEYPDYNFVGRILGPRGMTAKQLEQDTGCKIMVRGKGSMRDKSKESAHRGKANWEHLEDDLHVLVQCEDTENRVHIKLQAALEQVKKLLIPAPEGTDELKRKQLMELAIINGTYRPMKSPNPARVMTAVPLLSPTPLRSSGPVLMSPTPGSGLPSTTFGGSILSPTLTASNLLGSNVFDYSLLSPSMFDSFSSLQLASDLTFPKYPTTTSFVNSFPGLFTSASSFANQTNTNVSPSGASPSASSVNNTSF
Mcl-1 Bim block = human Bim-Mcl-1 interaction inhibition; Bead-based flow cytometry, Bim peptide-Mcl-1 binding; Q07820; inhibition, % at 10 µM; 0.1% of 190,000 active; in the data active = inhibition above about 40%
BCLXL inh = blocks human Bcl-xL binding to Bim BH3 peptide; GST-Bcl-xL / FITC-Bim BH3 peptide fluorescence polarization; inhibition, % at 10.9 µM; 0.7% of 320,000 active; Q07817; AID 2129;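 active = inhibition above the mean of all tested compounds plus 3 SD, cutoff set per campaign, cut at about 30% in these data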;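 note: inhibitors lower millipolarization by displacing the labeled peptide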
MCL1-BIM inh = disrupts human MCL1 binding to BIM-BH3 peptide. AID 2057. Q07820. 0.68% of 320,000 active. GST-MCL1 / FITC-Bim-BH3 fluorescence polarization. inhibition, % at 10.9 µM;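 active = inhibition above the mean inhibition of all tested compounds plus 3 SD, set per campaign, cut at about 40% in these data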;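 note: higher means more loss of mP so more displacement of Bim peptide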
Mcl1-Noxa inh = Mcl-1/Noxa interaction inhibition. Q07820. TR-FRET Mcl-1/Noxa peptide binding, 2 h. inhibition, % at 21.7 µM. 1.5% of 220,000 active. AID 1022;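 active = compounds that cut the protein-peptide binding signal by more than 50% relative to plate controls in a single-dose test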;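 note: His-tagged Mcl-1 with rhodamine Noxa BH3 peptide and terbium anti-His antibody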
A number is an active result; 0 = inactive; - = no result given. Sampled rows, rich in hits. Any-hit rate of the full collection: about 2.3%.

SMILES	Mcl1 Bid PPI	GLD-1 TGE inh	Mcl-1 Bim block	BCLXL inh	MCL1-BIM inh	Mcl1-Noxa inh
COc1ccc(NC(=S)Nc2ccc3nccnc3c2)cc1	0	0	0	0	0	52
COc1ccc(C(=O)CCC(=O)Nc2cccc(Cl)c2)cc1	0	0	0	0	0	0
Cc1cc(C(C)C)n2c(nc3ccccc32)c1C#N	0	0	0	0	0	0
O=C(N/N=C(\c1ccccc1)c1cccnc1)c1cc(O)ccc1O	-	0	-	0	0	-
CC(C)OC(=O)Nc1ccc2c(c1)N(C(=O)N1CCN(C)CC1)c1ccccc1CC2	0	0	-	0	0	51
O=C1/C(=C/c2ccco2)SC(=S)N1c1cccnc1	0	-	-	-	-	94
Cc1ccccc1CN1CCN(c2ccc(S(=O)(=O)N3CCCC3)cn2)CC1	-	0	-	0	0	-
C#CCOCCOCCOCCNc1nc(N2CCN(C(=O)[C@H]([C@@H](C)CC)n3cc([C@@H](N)CO)nn3)CC2)nc(N2CCN(C(=O)[C@H]([C@@H](C)CC)n3cc([C@@H](N)CC(C)C)nn3)CC2)n1	56	0	0	43	43	0
CN(C)c1ccc(Sc2nnc(NC(=O)Nc3ccc(Cl)cc3Cl)s2)cc1	0	0	0	0	0	89.0
COc1ccccc1/C=C/C=N/NC(=O)c1cc(-c2ccco2)[nH]n1	0	0	-	0	0	62
O=C(Nc1ccc2oc(=O)ccc2c1)c1ccc(-c2cccc([N+](=O)[O-])c2)o1	80	0	-	0	0	70
O=C(NC1CCC(O)CC1)c1ccc(-c2ccc([N+](=O)[O-])cc2)o1 (configuration not stated)	0	0	-	0	0	70.9
O=C(O)/C=C/c1ccc(O)c(O)c1	0	0	0	0	0	60
Cc1ccc(C(=O)N/C(=C\c2ccc(-c3ccccc3[N+](=O)[O-])o2)C(=O)NCCCN2CCOCC2)cc1	-	0	-	31.7	0	-
CCOc1ccc(NC(=O)CSc2ccc(-c3cccnc3)nn2)cc1	-	0	-	0	0	-
COc1ccc(C(=O)OCC(=O)NCCN2C(=O)CSC2=O)cc1	0	0	0	0	0	0
COc1ccc(/C=C2\C(=O)NC(=S)N2C(=O)c2ccc(F)cc2)cc1	81	0	0	0	0	64
COc1cc2c(-c3ccc(O)cc3)nc3c(c(C)nn3-c3ccccc3)c2cc1OC	61	0	0	0	0	80
Cc1cc(C)c2c(CC(=O)NC3CCS(=O)(=O)C3)coc2c1 (configuration not stated)	-	0	-	0	0	-
COc1ccc(-n2nc3cc(N)c(Br)cc3n2)cc1	-	0	-	0	0	-
COc1ccc2cc3cc(C(=O)NCc4ccco4)oc3nc2c1	0	0	0	0	0	0
Cc1ccc(NC(=O)c2ccc3ncsc3c2)cc1S(=O)(=O)N(C)C	67.2	0	-	0	0	0
C=CCOc1c(OC)cc(/C=N/Nc2cccc(C(=O)O)c2)c(Br)c1Br	78	0	0	0	0	88
CC(OC(=O)c1cccc(N2C(=O)c3ccccc3C2=O)c1)C(=O)Nc1ccc(N(C)C)cc1 (configuration not stated)	0	0	0	0	0	76.1
COc1cc(/C=N/Nc2nc3ccccc3s2)cc([N+](=O)[O-])c1O	0	0	-	34	0	0
SMILES	Mcl1 Bid PPI	GLD-1 TGE inh	Mcl-1 Bim block	BCLXL inh	MCL1-BIM inh	Mcl1-Noxa inh
Cn1cc(/C=C(\C#N)C(=O)Nc2cccc([N+](=O)[O-])c2)c2ccccc21	51.9	0	0	0	0	0
Cc1ccc(C)c(N2C(=N)S/C(=C\c3ccc(-c4ccccc4C(=O)O)o3)C2=O)c1	0	0	0	0	0	0
Cc1cccn2c(=O)c(/C=C(\C#N)S(=O)(=O)c3ccccc3)c(N3CCN(Cc4ccccc4)CC3)nc12	-	0	-	30.6	0	-
CC1=C[C@H]2OC(=O)[C@@H](C)[C@H]2C[C@@H]2[C@H]1C[C@@H](O)[C@@]2(C)O	0	114	-	0	0	0
CCOc1ccc(N2C(=O)c3cccnc3C2Nc2ccc(F)cc2)cc1 (configuration not stated)	84	0	0	0	0	0
COc1ccc(N2C(=O)c3ccccc3C2O)cc1 (configuration not stated)	-	0	-	0	0	-
CSCCOC(=O)c1[nH]c2c(c1C)C(=O)CC(c1ccco1)C2 (configuration not stated)	0	0	0	0	0	58
COc1ccc(-c2nn(-c3ccccc3)cc2/C=C(/C#N)C(N)=O)cc1[N+](=O)[O-]	65.3	0	0	0	0	0
COc1ccc(C=NCCC2(O)CC(C)N(C)CC2C)cc1 (configuration not stated)	0	0	0	31	41	0
CCOC(=O)c1ccc(S(=O)(=O)N2CCN(S(=O)(=O)CC)CC2)cc1	0	0	0	0	0	0
Cc1ccc(-n2[nH]c(C)c(C=Nc3ccc(S(=O)(=O)Nc4nccs4)cc3)c2=O)cc1	0	0	0	0	0	0
COC(=O)c1c(C)[nH]c(C(C)=O)c1C	0	0	0	0	0	0
CC(=O)C1=C(c2ccccc2)NC(=S)NC1c1ccc(O)c(O)c1 (configuration not stated)	0	0	0	0	0	52
Cc1ccccc1-c1cc2nc(-c3ccc([N+](=O)[O-])cc3)cc(=O)n2[nH]1	0	0	0	0	0	0
C#CCOCCOCCOCCNc1nc(N2CCN(C(=O)[C@H](CCC(=O)O)n3cc(C(N)CC(C)C)nn3)CC2)nc(N2CCN(C(=O)[C@H](Cc3ccc(O)cc3)n3cc(C(N)CC(C)C)nn3)CC2)n1 (some centres not stated)	59	0	0	0	0	0
COc1ccccc1NC(=O)CSc1nnnn1-c1ccc(F)cc1	-	0	-	0	0	-
COc1ccc(S(=O)(=O)n2nc(-c3ccc(Cl)cc3)cc2N)cc1	0	0	-	0	0	0
CC1CCc2sc(C(=O)Nc3ccc(C(N)=O)cc3)cc2C1 (configuration not stated)	0	0	-	0	0	0
CC1CCN(C(=O)c2[nH]cnc2C(=O)Nc2cccc(Cl)c2)CC1	-	0	-	0	0	-
COc1ccc(C(=O)/C=C/C(=O)N(CC(=O)NCCC(C)C)Cc2cccs2)c(O)c1	0	-	0	-	-	66
Cc1c(C(=O)OCCOC(C)C)[nH]c2c1C(=O)CC(c1ccco1)C2 (configuration not stated)	0	0	0	0	0	0
COc1ccc(C(=O)Nc2ccccc2C(=O)Nc2ccncc2)cc1	-	0	-	0	0	-
O=C(NCCc1ccccc1)C1CCN(S(=O)(=O)c2ccc(-c3nn[nH]n3)cc2)CC1	87.9	0	0	0	0	0
CCCNC(=O)c1csc2c1CCCCC2	0	0	0	0	0	0
O=c1[nH]c(Nc2ccccc2)cc2ccccc12	0	55	0	54	0	0
SMILES	Mcl1 Bid PPI	GLD-1 TGE inh	Mcl-1 Bim block	BCLXL inh	MCL1-BIM inh	Mcl1-Noxa inh
Cc1c(NC(=O)c2cc(-c3ccccc3)nc3ccccc23)c(=O)n(-c2ccccc2)n1C	-	0	-	-	-	-
Cc1cccc(-n2c(O)c(C=Nc3ccccc3O)c3ccccc3c2=O)n1	0	0	-	0	0	0
CCCOc1ccc(/C=C2\SC(N)=NC2=O)cc1OC	-	0	-	0	0	-
CC1CCN(CCOc2ccccc2-c2ccccc2)CC1	0	0	0	0	0	0
COc1ccc(-c2cc(N)n(S(=O)(=O)c3ccc(C)cc3)n2)c(OC)c1	0	0	0	48	0	0
Cc1ccccc1OC1C(=O)N(CC2CCCO2)C1c1ccc2c(c1)OCO2 (configuration not stated)	0	0	0	100	0	0
CC1(c2ccc([N+](=O)[O-])cc2)Nc2ccccc2S1 (configuration not stated)	-	0	-	0	0	-
Cc1n[nH]c(C)c1S(=O)(=O)N1CCN(c2ccccn2)CC1	70	0	0	0	0	0
